What all share (conditions): mRNA level, 48 h; actives raise or lower the signal
Read-out in assay [1]: Tumor necrosis factor receptor superfamily member 6 (Homo sapiens) (UniProt P25445)
The assay can be described thus: LTEA_HepaRG_FAS: Life Technologies and Expression Analysis (LTEA) Assay for Fas cell surface death receptor (FAS) using HepaRG (AID 2283447). The gist of the method:
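FAS transcript level was measured by TaqMan qRT-PCR against three housekeeping genes after 48 h chemical exposure. Cells were HepaRG, 0.5% DMSO vehicle, with a top concentration of 100 uM and half-log dilutions over eight points, in duplicate.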

Read-out in assay [2]: Fatty acid synthase (Homo sapiens) (UniProt P49327)
The assay can be described thus: LTEA_HepaRG_FASN: Life Technologies and Expression Analysis (LTEA) Assay for Fatty Acid Synthase (FASN) using HepaRG (AID 2283448).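 As to AC50: differentiated human HepaRG liver cells in serum-free induction medium.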 The gist of the method: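 HepaRG, 48 h exposure, 8-pt half-log series top 100 uM, 0.5% DMSO vehicle, duplicates. Readout: FASN transcript by Fluidigm qRT-PCR; housekeeping-normalized; bidirectional curve fit vs DMSO baseline.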

Read-out in assay [3]: Cyclin D2 (CCND2), CCND2 (gene 894)
The assay can be described thus: LTEA_HepaRG_CCND2: Life Technologies and Expression Analysis (LTEA) Assay for Cyclin D2 (CCND2) using HepaRG (AID 2283449). An outline of the steps: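 CCND2 transcript levels, quantified by qRT-PCR and normalised to three housekeeping genes, were fitted bidirectionally against 0.5% DMSO. HepaRG cultures were dosed 48 h in duplicate with an 8-point half-log series up to 100 uM.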

Read-out in assay [4]: Cyclin Dependent Kinase Inhibitor 1A (CDKN1A), CDKN1A (gene 1026)
The assay can be described thus: LTEA_HepaRG_CDKN1A: Life Technologies and Expression Analysis (LTEA) Assay for Cyclin Dependent Kinase Inhibitor 1A (CDKN1A) using HepaRG (AID 2283450). An outline of the steps:
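HepaRG, 48 h dosing, 8-pt half-log series from 100 uM top, 0.5% DMSO vehicle, duplicates. Readout: TaqMan qRT-PCR of CDKN1A transcript, housekeeping-normalized (ACTB, GAPDH, POLR2A). Up/down curve fit relative to DMSO.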

Read-out in assay [5]: Cyclin D1 (CCND1), CCND1 (gene 595)
The assay can be described thus: LTEA_HepaRG_CCND1: Life Technologies and Expression Analysis (LTEA) Assay for Cyclin D1 (CCND1) using HepaRG (AID 2283451).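 As to AC50: differentiated human HepaRG liver cells in serum-free induction medium; TaqMan qRT-PCR transcript level normalised to ACTB GAPDH and POLR2A housekeeping genes.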 An outline of the steps:
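qRT-PCR (Fluidigm 96.96 array) read-out of transcript level, housekeeping-normalized (ACTB/GAPDH/POLR2A). HepaRG cells, 48 h chemical exposure, 8-point half-log series from 100 uM, 0.5% DMSO vehicle; gain or loss relative to DMSO baseline.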

Read-out in assay [6]: catalase (CAT), CAT (gene 847)
The assay can be described thus: LTEA_HepaRG_CAT: Life Technologies and Expression Analysis (LTEA) Assay for catalase (CAT) using HepaRG (AID 2283452). The gist of the method: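 Expression of CAT was quantified by TaqMan qRT-PCR with ACTB/GAPDH/POLR2A normalization after 48 h chemical exposure of HepaRG. Eight-point half-log series, top 100 uM, in 0.5% DMSO; gain or loss fitted against vehicle.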

Read-out in assay [7]: flavin-containing dimethylaniline monooxygenases 3 (FMO3), FMO3 (gene 2328)
Kind of assay: LTEA_HepaRG_FMO3: Life Technologies and Expression Analysis (LTEA) Assay for flavin-containing dimethylaniline monooxygenases 3 (FMO3) using HepaRG (AID 2283453).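 As to AC50: differentiated human HepaRG liver cells in serum-free induction medium.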 An outline of the steps:
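Eight-point concentration-response in serum-free HepaRG cultures (top 100 uM, 0.5% DMSO, 48 h). Read-out: FMO3 mRNA level normalized to three endogenous control genes, fitted bidirectionally versus vehicle.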

Read-out in assay [8]: Cytochrome P450 (CYP1A1), CYP1A1 (gene 1543)
The assay can be described thus: LTEA_HepaRG_CYP1A1: Life Technologies and Expression Analysis (LTEA) Assay for Cytochrome P450 (CYP1A1) using HepaRG (AID 2283454). The gist of the method:
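qRT-PCR read-out: CYP1A1 transcript normalized to three housekeeping genes, fitted bidirectionally against 0.5% DMSO vehicle baseline. Human HepaRG cells, 48 h chemical exposure, 8-point half-log series topping at 100 uM.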

Read-out in assay [9]: CFLAR gene, CFLAR (gene 8837)
Kind of assay: LTEA_HepaRG_CFLAR: Life Technologies and Expression Analysis (LTEA) Assay for CFLAR gene using HepaRG (AID 2283455). An outline of the steps: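 Transcript level by qRT-PCR (normalized to ACTB, GAPDH and POLR2A) after 48 h chemical exposure of HepaRG cells, top concentration 100 uM with half-log steps, 0.5% DMSO vehicle, duplicates; fitted bidirectionally against DMSO baseline.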

Read-out in assay [10]: Forkhead box O1 (FOXO1), FOXO1 (gene 2308)
Kind of assay: LTEA_HepaRG_FOXO1: Life Technologies and Expression Analysis (LTEA) Assay for Forkhead box O1 (FOXO1) using HepaRG (AID 2283456). The gist of the method: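 FOXO1 transcript quantified by qRT-PCR after 48 h chemical exposure (top 100 uM, half-log steps, 0.5% DMSO) of HepaRG cells, housekeeping-normalized (ACTB/GAPDH/POLR2A). Changes fitted in both directions relative to vehicle.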

Read-out in assay [11]: growth arrest and DNA damage 45 (GADD45A), GADD45A (gene 1647)
Kind of assay: LTEA_HepaRG_GADD45A: Life Technologies and Expression Analysis (LTEA) Assay for growth arrest and DNA damage 45 (GADD45A) using HepaRG (AID 2283458). The gist of the method:
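HepaRG, 48 h exposure, 8 conc. (top 100 uM, half-log steps), 0.5% DMSO vehicle, duplicates. Read-out: qRT-PCR mRNA level, housekeeping-normalized (ACTB/GAPDH/POLR2A). Curves fit bidirectionally vs DMSO baseline.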

Read-out in assay [12]: Forkhead box O3 (FOXO3), FOXO3 (gene 2309)
The assay can be described thus: LTEA_HepaRG_FOXO3: Life Technologies and Expression Analysis (LTEA) Assay for Forkhead box O3 (FOXO3) using HepaRG (AID 2283459). An outline of the steps: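 FOXO3 transcript measured by qRT-PCR (normalized to ACTB, GAPDH, POLR2A) after 48 h exposure of HepaRG cells in serum-free induction medium. Duplicates, eight half-log concentrations up to 100 uM, 0.5% DMSO; gain or loss fitted against DMSO.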

Read-out in assay [13]: ABC Transporter (ABCC3), ABCC3 (gene 8714)
Kind of assay: LTEA_HepaRG_ABCC3: Life Technologies and Expression Analysis (LTEA) Assay for ABC Transporter (ABCC3) using HepaRG (AID 2283462). The gist of the method: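 qRT-PCR read-out of ABCC3 transcript, normalized to three housekeeping genes (ACTB, GAPDH, POLR2A), after 48 h chemical exposure of human HepaRG cells. Eight half-log concentrations, highest 100 uM, in 0.5% DMSO; gain or loss fitted relative to DMSO baseline.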

Read-out in assay [14]: ABC Transporter (ABCB11), ABCB11 (gene 8647)
Kind of assay: LTEA_HepaRG_ABCB11: Life Technologies and Expression Analysis (LTEA) Assay for ABC Transporter (ABCB11) using HepaRG (AID 2283463). The gist of the method:
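ABCB11 transcript levels quantified by TaqMan qRT-PCR against three housekeeping genes after 48 h chemical exposure of HepaRG cultures. Concentrations up to 100 uM in half-log steps, 0.5% DMSO vehicle; both induction and suppression scored.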

Read-out in assay [15]: ABC Transporter (ABCC2), ABCC2 (gene 1244)
The assay can be described thus: LTEA_HepaRG_ABCC2: Life Technologies and Expression Analysis (LTEA) Assay for ABC Transporter (ABCC2) using HepaRG (AID 2283464). The gist of the method: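 qRT-PCR (TaqMan, Fluidigm array) read-out of ABCC2 mRNA, normalized to three housekeeping genes. Differentiated HepaRG cells were treated 48 h in serum-free induction medium with 8-point half-log series from 100 uM in 0.5% DMSO; curves fitted bidirectionally relative to DMSO.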

Read-out in assay [16]: growth arrest and DNA damage 45 (GADD45B), GADD45B (gene 4616)
The assay can be described thus: LTEA_HepaRG_GADD45B: Life Technologies and Expression Analysis (LTEA) Assay for growth arrest and DNA damage 45 (GADD45B) using HepaRG (AID 2283461). The gist of the method:
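qRT-PCR read-out (Fluidigm TaqMan, housekeeping-normalized) of mRNA change in human HepaRG cells after 48 h chemical exposure; 8-point curve, top 100 uM, half-log steps, 0.5% DMSO vehicle; gain or loss fitted relative to DMSO baseline.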

Read-out in assay [17]: ABC Transporter (ABCB1), ABCB1 (gene 5243)
The assay can be described thus: LTEA_HepaRG_ABCB1: Life Technologies and Expression Analysis (LTEA) Assay for ABC Transporter (ABCB1) using HepaRG (AID 2283460). The gist of the method:
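ABCB1 transcript level measured by TaqMan qRT-PCR against three housekeeping genes after 48 h chemical exposure of differentiated HepaRG cells. Top concentration 100 uM, half-log steps, eight points, 0.5% DMSO vehicle; bidirectional fit relative to DMSO.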

Molecules are shown by their SMILES. The source made the active and inactive calls. The calls were made as follows: active = hit-call score of the fitted dose curve at least 0.9, where 1 is the maximum; inactive = score below 0.9.

Fatty acid synthase (Homo sapiens), sequence (P49327 whole entry, looked up): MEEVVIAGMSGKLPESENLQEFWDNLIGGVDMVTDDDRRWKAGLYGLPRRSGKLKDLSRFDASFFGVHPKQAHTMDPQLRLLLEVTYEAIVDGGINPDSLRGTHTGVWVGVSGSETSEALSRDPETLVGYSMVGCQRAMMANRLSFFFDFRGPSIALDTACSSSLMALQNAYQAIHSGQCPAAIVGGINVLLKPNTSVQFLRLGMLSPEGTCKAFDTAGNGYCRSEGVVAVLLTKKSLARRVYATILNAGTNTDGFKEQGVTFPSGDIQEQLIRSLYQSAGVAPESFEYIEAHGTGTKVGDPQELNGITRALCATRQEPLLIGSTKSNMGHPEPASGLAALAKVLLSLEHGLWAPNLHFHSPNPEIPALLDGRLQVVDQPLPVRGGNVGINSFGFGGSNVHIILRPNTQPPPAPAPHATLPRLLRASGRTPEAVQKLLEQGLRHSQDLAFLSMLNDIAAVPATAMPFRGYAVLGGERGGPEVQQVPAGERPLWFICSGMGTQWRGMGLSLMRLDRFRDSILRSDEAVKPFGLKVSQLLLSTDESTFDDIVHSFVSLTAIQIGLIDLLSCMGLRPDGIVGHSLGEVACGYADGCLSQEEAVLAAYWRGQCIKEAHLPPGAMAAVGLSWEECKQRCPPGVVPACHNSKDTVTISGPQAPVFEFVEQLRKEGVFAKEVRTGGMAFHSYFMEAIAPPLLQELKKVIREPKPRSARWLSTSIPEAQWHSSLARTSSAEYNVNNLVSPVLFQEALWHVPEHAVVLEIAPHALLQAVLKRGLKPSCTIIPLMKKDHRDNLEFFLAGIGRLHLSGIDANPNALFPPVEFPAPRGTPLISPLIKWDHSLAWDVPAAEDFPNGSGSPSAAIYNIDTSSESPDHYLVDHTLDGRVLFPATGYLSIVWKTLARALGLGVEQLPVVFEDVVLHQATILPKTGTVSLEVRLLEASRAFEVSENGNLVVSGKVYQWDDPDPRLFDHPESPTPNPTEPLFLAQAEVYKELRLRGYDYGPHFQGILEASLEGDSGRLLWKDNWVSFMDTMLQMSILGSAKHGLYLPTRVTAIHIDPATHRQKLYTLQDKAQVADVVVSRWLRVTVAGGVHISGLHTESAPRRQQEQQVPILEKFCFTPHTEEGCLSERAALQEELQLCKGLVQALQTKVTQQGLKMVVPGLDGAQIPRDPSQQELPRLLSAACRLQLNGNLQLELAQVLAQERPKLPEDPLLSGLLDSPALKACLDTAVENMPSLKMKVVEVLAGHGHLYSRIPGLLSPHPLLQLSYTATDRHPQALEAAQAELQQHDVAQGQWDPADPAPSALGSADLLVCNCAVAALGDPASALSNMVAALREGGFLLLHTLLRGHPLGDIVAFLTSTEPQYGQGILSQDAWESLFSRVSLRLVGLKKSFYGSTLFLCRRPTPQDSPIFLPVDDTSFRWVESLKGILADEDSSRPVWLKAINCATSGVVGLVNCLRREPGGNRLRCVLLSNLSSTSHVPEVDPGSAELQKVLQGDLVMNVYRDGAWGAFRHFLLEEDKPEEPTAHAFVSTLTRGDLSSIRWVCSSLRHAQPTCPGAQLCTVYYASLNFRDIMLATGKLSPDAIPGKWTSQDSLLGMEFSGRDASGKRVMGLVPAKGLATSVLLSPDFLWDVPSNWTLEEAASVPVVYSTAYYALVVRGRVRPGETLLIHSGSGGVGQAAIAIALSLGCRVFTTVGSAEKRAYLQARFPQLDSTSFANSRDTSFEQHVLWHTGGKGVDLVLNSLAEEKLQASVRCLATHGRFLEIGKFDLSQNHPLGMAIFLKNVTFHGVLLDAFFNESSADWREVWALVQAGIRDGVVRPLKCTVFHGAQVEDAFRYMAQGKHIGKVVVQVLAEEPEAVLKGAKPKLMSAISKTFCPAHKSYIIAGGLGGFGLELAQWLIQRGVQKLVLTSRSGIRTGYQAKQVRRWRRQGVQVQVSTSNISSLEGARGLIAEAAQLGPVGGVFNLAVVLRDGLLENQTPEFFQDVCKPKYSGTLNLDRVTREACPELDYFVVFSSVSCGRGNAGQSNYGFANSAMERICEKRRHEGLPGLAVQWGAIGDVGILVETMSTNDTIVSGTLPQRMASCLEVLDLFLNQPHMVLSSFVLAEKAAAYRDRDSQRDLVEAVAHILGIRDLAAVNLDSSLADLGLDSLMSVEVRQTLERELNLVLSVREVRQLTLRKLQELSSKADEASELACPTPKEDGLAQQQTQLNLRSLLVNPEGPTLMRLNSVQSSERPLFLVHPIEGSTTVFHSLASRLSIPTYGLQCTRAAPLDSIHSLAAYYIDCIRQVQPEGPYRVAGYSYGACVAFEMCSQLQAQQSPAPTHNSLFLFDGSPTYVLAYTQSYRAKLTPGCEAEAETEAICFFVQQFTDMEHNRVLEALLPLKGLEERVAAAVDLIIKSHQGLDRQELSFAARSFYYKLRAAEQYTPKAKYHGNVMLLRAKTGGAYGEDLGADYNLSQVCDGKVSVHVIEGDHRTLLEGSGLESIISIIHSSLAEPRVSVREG

Regarding `C=CCC1=C(C)[C@@H](OC(=O)[C@@H]2[C@@H](C=C(C)C)C2(C)C)CC1=O`, the result in [1], in assay [2], in [3], in assay [4], in assay [5] and in assay [6] was inactive. Also, the result in assay [7], in [9], in assay [10], in assay [11], in [12] and in assay [15] was inactive. Further, the AC50 (usually the concentration at which the activity in the assay is half-maximal) in [8] was 63 µM (active); in assay [13], 74.2 µM (active); in [14], 50 µM (active).
With `COC(=O)c1ccccc1C(=O)OC`, the outcome in assay [1], in assay [2], in assay [3], in [4], in assay [5] and in [6] was inactive. Moreover, the compound was classed as inactive in assay [7], in assay [8], in assay [9], in [10], in assay [11] and in assay [12]. The call in assay [13], in assay [14] and in assay [15] was inactive.
`COc1cnc(OC)n2nc(NS(=O)(=O)c3c(OCC(F)F)cccc3C(F)(F)F)nc12`: the compound was classed as inactive in assay [1], in [2], in [3], in assay [4], in assay [5] and in assay [6]. Also, the outcome in assay [7], in assay [9], in assay [10], in [11], in [12] and in assay [13] was inactive. In addition, the outcome in assay [14] and in [15] was inactive. Moreover, in [8], the AC50 was 32.8 µM (active).
Take `CNC(=O)ON=CC(C)(C)SC`: the result in assay [1], in assay [2], in [3], in assay [4], in [5] and in assay [6] was inactive. Also, the call in assay [7], in assay [8], in assay [9], in [10], in assay [11] and in [12] was inactive. Also, the result in assay [16], in assay [13], in assay [14] and in assay [15] was inactive.
On to `CCCCC(CC)COC(=O)c1ccccc1C(=O)OCC(CC)CCCC` (configuration not stated), for which the result in assay [1], in [2], in assay [3], in assay [4], in [5] and in assay [6] was inactive. Moreover, the compound was called inactive in [7], in assay [9], in [10], in assay [11], in assay [12] and in [13]. Also, the call in assay [14] and in [15] was inactive. Also, the AC50 in assay [8] was 34.4 µM (active).
For the compound `N#Cc1cc(Br)c(O)c(Br)c1`, the compound was classed as inactive in [1] and in [3]. The AC50 is 8.13 µM (active) in assay [2]; 10.1 µM (active) in assay [4]; 10.4 µM (active) in assay [5]; 9.54 µM (active) in assay [6]; 12.7 µM (active) in assay [7]; 73.6 µM (active) in assay [8]. Moreover, the AC50 in [9] is 10 µM (active); in [10], 40 µM (active); in assay [11], 72.5 µM (active); in [12], 13.7 µM (active); in assay [16], 27.1 µM (active); in assay [13] it was 9.48 µM (active). Besides, the AC50 in assay [14] was 19.9 µM (active); in [15], 14 µM (active).
Regarding `CC(C)C1(C)N=C(c2nc3ccccc3cc2C(=O)O)NC1=O` (configuration not stated), the result in assay [1], in assay [2], in assay [4], in assay [5], in [6] and in assay [7] was inactive. Further, the outcome in assay [9], in assay [10], in assay [11], in assay [12], in [17] and in assay [13] was inactive. Besides, the call in assay [14] and in [15] was inactive. Moreover, in assay [8], the AC50 was 34.6 µM (active).

(Values after PubChem BioAssay (EPA / NIEHS).)
